Only some compounds are listed: those with a hit (about 8.2% of all), similar ones and a draw of the others.
KB-V1 cytotox: kills drug-selected multidrug resistant KB-V1 cells | AID 1347076 | Potency, µM (doses to about 46.1 µM), actives largely listed as cytotoxic | KB-V1 MDR cells viability, CellTiter-Glo, 72 h | 400,000 tested, 3.4% active; further: on the % scale 0 is the no-effect control and ±100 the full control effect; nearly all actives have a fitted effect of over 60% in size
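KB-V1 cells (P-gp-expressing MDR subline of KB-3-1) in phenol-red-free DMEM with 10% FBS were exposed to library compounds over a concentration series for 72 h at 37 degrees C. Viability read by CellTiter-Glo luminescence; concentration-effect curves fitted after normalization.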
MCF10A rerep: inducers of DNA re-replication in MCF 10A breast cells; MCF 10A DNA re-replication, Hoechst nuclear intensity, 48 h; Potency, µM (series often up to 46.1 µM), inactives show at the top dose activity, positive = re-replication, hits mostly activators; 350,000 tested, 2.9% active; further: % of control where 0% means no effect; nearly all actives have a fitted effect of over 50% in size
SW480 rereplic: DNA re-replication induction in SW480 cells | SW480 DNA re-replication, Hoechst DNA content imaging, 48 h | Potency, µM (titrated, usually from 46.1 µM), inactives show at the highest dose re-replication activation, usual class: activators | 340,000 tested, 1.8% active; further: % of control where 0% means no effect; nearly all actives have a fitted effect of over 55% in size
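Treated cells incubate 48 hr (37 C, 5% CO2), are stained 40 min with Hoechst, and nuclear fluorescence is enumerated; a rise in nuclei with high DNA signal marks re-replication.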
ELG1 DNA repair: ELG1-dependent DNA repair inhibition; Potency, µM (series often up to 46.1 µM), inactives show top-dose activity change, negative = inhibition, actives largely listed as inhibitors; AID 504467; 330,000 tested, 2.3% active; HEK293T ELG1-luciferase reporter, luminescence, 16 h; DNA damage induced by 5-fluorouridine; further: on the % scale 0 is the no-effect control and ±100 the full control effect; nearly all actives have a fitted effect of over 55% in size
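HEK293T cells expressing luciferase-tagged ELG1 (2,000/well) received 5-Fluorouridine plus compound or DMSO for 16 hr at 37 °C. Luciferase was read by ONE-Glo luminescence after 30 min at room temperature.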
KB-3-1 cytotox: KB-3-1 parental cell cytotoxicity. KB-3-1 viability, CellTiter-Glo ATP luminescence, 72 h. Potency, µM (doses to about 46.1 µM), actives largely listed as cytotoxic. 400,000 tested, 1.4% active; further: on the % scale 0 is the no-effect control and ±100 the full control effect; nearly all actives have a fitted effect of over 60% in size
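Viability of parental KB-3-1 cells, measured by CellTiter-Glo luminescence, followed a 72 h incubation at 37 °C with pinned compounds in phenol-red-free DMEM containing 10% FBS.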
* hit, by the source's call; i = inactive; ? = inconclusive; . = not tested or not shown; [ ] = another dose, or the depositor's remark. The call rests on the fitted dose curve; in most records, active means well fitted curve in the direction sought with a large enough effect; inconclusive means small, poorly fitted or top-dose-only effect, or another doubt; inactive means no such curve, though single readings can be large; an effect the other way counts as inactive or inconclusive. Potency means the concentration at half of the fitted maximal effect.

SMILES	KB-V1 cytotox	MCF10A rerep	SW480 rereplic	ELG1 DNA repair	KB-3-1 cytotox
CN(C(=O)CSc1nc2ccc(NC(=O)COc3ccc(Cl)cc3)cc2s1)c1ccccc1	21µM*	.	.	.	?
COc1ccc(Cl)cc1NC(=O)c1c(NCc2cccs2)sc2c1CCC(C)C2 (stereo unspecified)	i	.	.	.	i
CC1CCCCN1S(=O)(=O)c1ccc(C(=O)Nc2nnc(-c3ccncc3)o2)cc1 (stereo unspecified)	?	?	0%	?	?
O=C(COC(=O)c1cc([N+](=O)[O-])ccc1NCCO)NCc1cccs1	i	0.65µM*	-40%	12%	i
CN(C)CCNC(=O)c1cccc2ccc(-c3ccc(-c4ccccc4)cc3)nc12	12µM*	?	?	.	?
COc1nc(N(c2ccccc2)c2ccccc2)nc(-n2ccnc2)n1	?	16µM*	-5%	?	i
CCn1nc([N+](=O)[O-])c(C(C#N)c2nc3ccccc3n2C)c(Cl)c1=O (stereo unspecified)	i	?	-2%	0%	i
COc1ccc2c(c1)c1c(c(=O)n(Cc3ccccc3)c(=O)n1Cc1ccc(C)cc1)n2C	i	.	.	.	i
Cc1cc(-c2ccccc2)nc(N/N=C/c2ccc([N+](=O)[O-])cc2)n1	23µM*	9%	-84%	13µM*	i
CCC1CCCCN1C(=O)COc1ccc(S(=O)(=O)N2CCOCC2)cc1Cl (stereo unspecified)	i	11%	-9%	3%	i
Fc1ccc2c(c1)C1OCCCC1C(c1ccccc1)N2 (stereo unspecified)	i	6.5µM*	?	-24%	i
CN(C)c1ccc(C=Nc2cnc3ccccc3c2)cc1	i	.	.	.	i
CCOC(=O)C1CCN(S(=O)(=O)c2ccc(-n3cnnn3)c(C)c2)CC1	i	12µM*	?	?	i
c1ccc(OCc2nn3c(Cn4nnc5ccccc54)nnc3s2)cc1	i	-1%	-3%	4%	i
Cc1cc(C)c(C(=O)/C=C/c2cccc3ccccc23)c(=O)[nH]1	8.2µM*	16µM*	23µM*	15µM*	6.5µM*
COc1ccc(S(=O)(=O)NCC(c2ccc(C)cc2)N2CCN(C)CC2)cc1 (stereo unspecified)	i	0%	-2%	0%	i
CCN1/C(=C/C=C/C=C/c2sc3ccccc3[n+]2CC)Sc2ccccc21	?	-1%	?	?	?
Cc1ccc(SCc2cc(=O)[nH]c(Nc3nc(C)c4cccc(C)c4n3)n2)cc1	21µM*	-6%	-1%	-3%	i
CC(C)COc1ccc(C(=O)Nc2ccccc2[N+](=O)[O-])cc1	i	13µM*	?	?	i
Cc1c(C(=O)N(C)CCC#N)oc2ccc(S(=O)(=O)N3CC(C)CC(C)C3)cc12 (stereo unspecified)	i	9%	-6%	7.3µM*	i
COc1ccccc1N(CC(=O)NCCSc1ccccc1)S(=O)(=O)c1ccccc1	.	20%	2%	.	.
CC(C)(Oc1ccc(C2CCCc3ccccc32)cc1)C(=O)O (stereo unspecified)	.	-2%	-11%	.	.
O=C(CSc1nc(Cc2ccccc2)nc2ccccc12)Nc1nc2c(s1)CCCC2	?	23µM*	21µM*	3%	i
CC1CCCCN1CCNC(=O)c1ccc2c(=O)n(CCc3ccccc3)c(=O)[nH]c2c1 (stereo unspecified)	i	15%	21%	1%	21µM*
O=C(N/N=C/c1cccnc1)c1ccccc1Br	i	-4%	2%	2%	i
SMILES	KB-V1 cytotox	MCF10A rerep	SW480 rereplic	ELG1 DNA repair	KB-3-1 cytotox
CCOC(=O)COc1ccccc1C1C(C(=O)OC)=C(C)NC2=C1C(=O)c1ccccc12 (stereo unspecified)	?	.	.	.	i
FC(F)C(F)(F)Oc1cccc(Nc2nccn3c(-c4cccc5cccnc45)cnc23)c1	i	.	.	.	?
CN(C)c1cc[n+](CC(=O)c2ccc(OC(F)F)cc2)cc1	i	15%	-7%	?	18µM*
CCCNc1nc2c(c(=O)n(C)c(=O)n2C)n1CCc1ccccc1	i	11%	-7%	?	i
Cc1cccc(C(=O)NC(C(=O)Nc2ccc(S(=O)(=O)Nc3nccs3)cc2)C(C)C)c1 (stereo unspecified)	i	5%	-4%	.	i
CC(=O)C1=C(O)C(CSCc2ccccc2)N(C)C1=O (stereo unspecified)	21µM*	5%	0%	.	i
CCCCCn1c(=N)c(S(=O)(=O)c2ccc(C)cc2)cc2c(=O)n3cc(C)ccc3nc21	i	.	.	.	i

Bioassay records from PubChem BioAssay.
